# Results: the supplement of paper PMC9433436
# ± gives the standard deviation of the averaged measurements. The full ranking holds about 4,100 sequences; the median of “relative kcat/Km (krel) vs genomic leader AAAGAU” is about 1.7, and the highest 2% start at about 6.5. This is one part of a sample in which the highest values are shown more often than they occur.
# Target: T1, E. coli RNase P holoenzyme (M1 P RNA + rnpA protein) (UniProt P0A7Y8)
# T1 sequence: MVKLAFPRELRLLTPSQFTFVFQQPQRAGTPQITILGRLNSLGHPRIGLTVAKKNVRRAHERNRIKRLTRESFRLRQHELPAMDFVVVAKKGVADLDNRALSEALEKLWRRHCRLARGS
# Assay: relative kcat/Km (krel) vs genomic leader AAAGAU (relative (reference leader = 1)); higher = faster RNase P cleavage
# Experimental: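 HTS-Kin: a pool of ptRNA-Met (21C construct) with all 4096 combinations of 5' leader nucleotides N(-6) to N(-1) was processed in vitro by E. coli RNase P (P RNA + rnpA/C5 protein) under multiple-turnover conditions at 37 C, pH 8, 17.5 mM MgCl2. Residual substrate was Illumina-sequenced at several fractions reacted, and relative kcat/Km (krel) was computed by internal competition kinetics, calibrated to the genomic leader (AAAGAU = 1). The listed hexamer is the varied N(-6)..N(-1) leader (DNA letters), and it sits between a fixed 5' stem-loop flank (GCAUGCACGAAAGUGCGUGCUAUGAA) and the mature tRNA-Met starting GGCUACGUAGCUCAGUUGG. Two technical replicates are averaged.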
# [1] = fraction of substrate reacted: ~9-10% (9.79% repeat 1, 9.1% repeat 2)
# [2] = fraction of substrate reacted: ~13-16% (15.68% repeat 1, 13.17% repeat 2)
# [3] = fraction of substrate reacted: ~26-29% (28.66% repeat 1, 26.4% repeat 2)
Sequence,relative kcat/Km [1],relative kcat/Km [2],relative kcat/Km [3]
CCCTCA,2.47 ± 1.3,3.63 ± 0.37,3.95 ± 0.28
CTCCCT,3 ± 0.57,3.57 ± 0.86,4.86 ± 2.1
GGTAGG,–,–,1.74 ± 0.56
CACCAG,2.64 ± 2.5,1.93 ± 0.07,3.58 ± 1.1
GCCAAG,0.818 ± 0.62,0.757 ± 0.36,2.63 ± 0.93
TGCTAT,2.93 ± 0.94,2.69 ± 0.56,3.79 ± 1.5
AGAGAT,0.682 ± 0.45,1.15 ± 0.6,1.75 ± 0.4
GGGGAT,–,–,1.93 ± 1.9
TACAAT,2.84 ± 0.75,4.74 ± 0.94,7.14 ± 3.4
ACAGAG,–,0.878 ± 0.38,1.94 ± 0.09
TGCGAG,–,0.318 ± 0.22,1.39 ± 0.28
CTGCCT,2.67 ± 0.64,1.47 ± 0.29,1.91 ± 0.022
GGCAAC,2.31 ± 1.6,2.29 ± 0.56,3.36 ± 0.68
TCTAAG,2.04 ± 1.6,1.47 ± 0.52,2.47 ± 0.27
GTTTAC,3.75 ± 0.76,4.65 ± 0.88,7.14 ± 3
AATACC,1.49 ± 0.43,1.431 ± 0.0097,1.56 ± 0.25
ACCCAT,2.43 ± 0.83,2.95 ± 0.91,5.63 ± 2.4
ATTACA,2.55 ± 1.5,2.08 ± 0.14,2.94 ± 1.2
ATCTTG,–,1.15 ± 0.053,2.716 ± 0.019
TACATG,0.765 ± 0.67,1.44 ± 0.13,3.16 ± 1.2
ACTGGC,–,–,1.69 ± 1.6
GATTGG,–,–,0.409 ± 0.2
GTCATA,4.4 ± 2,4.91 ± 0.65,7.54 ± 3

Sequence,relative kcat/Km [1],relative kcat/Km [2],relative kcat/Km [3]
TGTTAC,3.59 ± 1.3,5.21 ± 1.2,8.19 ± 3.8
AGTTAG,2.06 ± 1.1,2.34 ± 0.29,4.77 ± 1.3
CTCGAT,1.97 ± 0.027,2.48 ± 1.3,4.24 ± 2.1
CACTAA,4.69 ± 2,6.03 ± 0.39,7.49 ± 2.5
CACCGA,3.39 ± 1.4,3.9 ± 0.93,6.22 ± 2.1
CCTAGA,3.14 ± 2.6,2.71 ± 0.26,3.57 ± 0.52
TATGGT,–,–,1.77 ± 1.3
TACCTT,2.52 ± 0.33,3.78 ± 0.62,5.64 ± 2.6
CGTTAT,4.04 ± 1,5.58 ± 1.3,8.08 ± 3.4
CAGTAC,3.68 ± 1.6,4.92 ± 0.95,6.37 ± 2.2
GTCAAT,3.17 ± 0.8,4.56 ± 1.9,7.14 ± 3.8
ACTAGG,–,–,0.408 ± 0.15
GGCGCG,–,0.4496 ± 0.0012,1.37 ± 0.14
CCAGCA,1.37 ± 0.54,0.452 ± 0.45,0.927 ± 0.46
GATGGT,–,–,2.1 ± 0.88
CCCTAA,3.68 ± 0.17,4.41 ± 1.4,6.7 ± 3.1
GACGGA,–,1.21 ± 1.1,0.922 ± 0.64
GATAAC,2.1 ± 0.44,2.81 ± 0.13,3.66 ± 1
TTTTGA,3.16 ± 0.88,4.56 ± 1.3,6.55 ± 2.4
CCCTTG,–,–,1.42 ± 0.67
CCGCAG,–,–,1.14 ± 1.1
GTCTGG,–,0.567 ± 0.54,0.916 ± 0.067
CTAGAC,1.95 ± 0.33,3.27 ± 0.96,4.19 ± 2.1

Sequence,relative kcat/Km [1],relative kcat/Km [2],relative kcat/Km [3]
TACGTT,1.82 ± 0.88,1.95 ± 0.067,2.61 ± 1
GTCTAG,3.54 ± 2.5,3.25 ± 0.17,5.81 ± 1.6
CACCAC,3.5 ± 0.91,3.81 ± 1.5,5.55 ± 2.2
GGCTTA,1.58 ± 0.71,1.39 ± 0.29,1.79 ± 0.95
CACTGC,3.89 ± 1.6,4.53 ± 1.3,6.06 ± 1.9
TACGAT,2.93 ± 1.5,2.79 ± 0.68,3.63 ± 1.5
CAAGAT,1.15 ± 0.24,0.704 ± 0.019,1.49 ± 0.33
TACGAA,2.87 ± 0.059,5.68 ± 1,8.44 ± 3.8
TTTGAT,0.799 ± 0.12,1.01 ± 0.025,1.39 ± 0.26
GGTAGA,2.41 ± 0.65,2.19 ± 0.26,3.13 ± 1.6
TACAGG,–,–,1.7 ± 0.63
AACCGA,2.67 ± 0.52,3.23 ± 0.34,4.66 ± 1.2
CACGCT,1.83 ± 0.24,2.25 ± 0.6,3.03 ± 0.94
GACTAA,4.15 ± 1.9,5.64 ± 1.3,8.21 ± 3.3
GATCGA,2.37 ± 0.82,2.79 ± 1.2,4.26 ± 1.2
TACTAA,5.23 ± 2.7,6.48 ± 0.54,8.92 ± 3.4
GCCTCC,2.78 ± 1.2,3.32 ± 0.14,5.33 ± 1.8
GCTATG,–,–,1.51 ± 0.12
TCGGTG,0.643 ± 0.43,–,0.367 ± 0.27
GACAAT,3.33 ± 1.5,3.55 ± 1.1,5.83 ± 2.4
TTCGAA,5.32 ± 1.2,7.22 ± 2.3,10.3 ± 4.3
CACGAG,1.8 ± 0.22,2.47 ± 1.2,3.69 ± 1.2
